Experiment [1] can be described thus: Confirmatory screen NINDS Rhodamine qHTS for Zika virus inhibitors (AID 1347161). Further: nearly all actives have a fitted effect of over 60% in size. Further: potency means the concentration at half of the fitted maximal effect.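 On activity change, negative = inhibition: purified Zika NS2B-NS3 protease with linked NS2B cofactor domain and Rhodamine110 peptide substrate; series mostly up to about 110 µM; plate controls were no-inhibitor control for no effect and no-enzyme control for full effect.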 Summed up:
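Kinetic fluorescence (Ex 480 nm, Em 540 nm) over 15 min with 1.5 microM Rhodamine110 peptide and 25 nM linked protease.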

The nature of experiment [2]: ZIKV-mCherry secondary qHTS for Zika virus inhibitors (AID 1347158). Further: top concentration of the series differs between compounds. Summed up:
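Compounds were tested in Vero monkey kidney cells infected with recombinant mCherry-expressing Zika virus at MOI 1 for 48-72 h at 37 °C. Fixed cells were nuclear-stained and imaged, and infection rate was taken as the fraction of mCherry-positive cells.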

In experiment [3] the test system is Zika virus NS2B-NS3 protease (linked). In words: 384 well plate NINDS AMC confirmatory qHTS for Zika virus inhibitors (AID 1347163). Further: nearly all actives have a fitted effect of over 50% in size. Further: potency means the concentration at half of the fitted maximal effect.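 On activity change, negative = inhibition: linked protease at 5 30 or 60 nM final depending on run; fluorescence of AMC released from Ac-VKTGKR-AMC peptide cleaved by the protease; top concentration of the series differs between compounds; 0% = no-inhibitor control and -100% = no-enzyme control.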 Summed up:
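Fluorescence at 355/460 nm was read after 25 minutes of cleavage of 30 microM Ac-VKTGKR-AMC at room temperature, in the dark. Before substrate addition, compounds (up to 1 mM final) sat ~15 minutes with 5, 30 or 60 nM linked protease. Signals were normalized to no-enzyme and no-inhibitor wells.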
In general terms: qHTS replaces the single test concentration by a dilution series.

The subject of experiment [4] is Zika virus NS2B-NS3 protease (linked construct). The experiment in a line: 384 well plate NINDS Rhodamine confirmatory qHTS for Zika virus inhibitors (AID 1347164). Further: nearly all actives have a fitted effect of over 65% in size. Further: potency means the concentration at half of the fitted maximal effect.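 On activity change, negative = inhibition: top concentration of the series differs between compounds; plate controls were no-inhibitor control for no effect and no-enzyme control for full effect.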 The method, boiled down:
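Compounds are incubated about 15 minutes with linked protease (5, 30 or 60 nM final). Rhodamine 110-tagged Ac-LKRR substrate (10 microM final) is added and fluorescence measured after 25 minutes.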

For experiment [5], the target named is Cytochrome P450 3A4 (Homo sapiens) (UniProt P08684). In words: qHTS Assay for Inhibitors and Substrates of Cytochrome P450 3A4 (AID 884). Further: series mostly up to about 57 µM; on the % scale 0 is the no-effect control and ±100 the full control effect; nearly all actives have a fitted effect of over 50% in size. The method, boiled down:
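Luminescent readout of luciferin produced by CYP3A4 (20 nM) dealkylation of Luciferin-PPXE, 25 uM (its KM). NADPH-driven reaction ran 60 min at RT after 10 min compound preincubation; data scaled to 57 uM ketoconazole as 100% inhibition.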

Experiment [6] is described as follows: SW1088 Cancer Cell Toxicity qHTS against the NCATS CANVASS Library (AID 1347350). Further: nearly all actives have a fitted effect of over 75% in size. The method, boiled down: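 Cells were seeded at 1000 per well, allowed 4 h at 37 degrees C/5% CO2, then pin-treated with an 11-point compound series. After 72 h, viability was read as CellTiter-Glo luminescence following 15min at room temperature.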
Experiment [7] is described as follows: HEK-293 Cancer Cell Toxicity qHTS against the NCATS CANVASS Library (AID 1347355). Further: series mostly up to about 46 µM; nearly all actives have a fitted effect of over 65% in size. Summed up:
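First, 1000 cells go into each well and rest for 4 hours. Next, an 11-point dilution range is pinned in. Plates then incubate 72 hours before CellTiter-Glo addition and luminescence reading.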

Experiment [8] can be described thus: HEK293 18hr Apoptosis Induction qHTS against the NCATS CANVASS Library (AID 1347357). Further: 0% is about no effect. Summed up: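 Luminescent caspase-3/7 signal is measured in HEK293 cells exposed for 18 hours to an 11-point concentration series; doxorubicin serves as the plate control.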
A short description of experiment [9]: qHTS assay for small molecule disruptors of mitochondrial membrane potential screened against the NCATS CANVASS Library (AID 1347389). Further: series mostly up to about 46 µM; on the % scale 0 is the no-effect control and ±100 the full control effect; nearly all actives have a fitted effect of over 60% in size. The method, boiled down:
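Mitochondrial depolarization in HepG2 cells is scored as a falling aggregate-to-monomer fluorescence ratio after 1 hr compound exposure and 30 min staining with Mito-MPS dye at 37C, each compound tested as an 11-point titration.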

The nature of experiment [10]: Secretion counterscreen for inhibitors of the SERCaMP assay screened against the NCATS CANVASS Library (AID 1347390).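 Further: light from luciferase secreted into medium read as a measure of general secretion; series mostly up to about 77 µM; on the % scale 0 is the no-effect control and ±100 the full control effect.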 The method, boiled down: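 Counterscreen identifying compounds that disrupt secretion, using SH-SY5Y cells with a constitutively secreted Gaussia luciferase reporter. A 20 h compound exposure (top 77 uM) precedes luminescent detection with coelenterazine.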

Experiment [11] can be described thus: Vero-766 cells viability qHTS against the NCATS CANVASS Library: Counterscreen for Zika virus inhibition assay (AID 1347394). Further: series mostly up to about 46 µM; on the % scale 0 is the no-effect control and ±100 the full control effect; nearly all actives have a fitted effect of over 60% in size. Summed up: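 This cytotoxicity counterscreen uses African green monkey Vero 766 cells in the absence of Zika virus. Compounds are incubated with cells for 72 h, and ATP-based luminescence reports viability.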
Experiment [12] is described as follows: qHTS for Activators of p53 Stress Response Pathway screened against the NCATS CANVASS Library (AID 1347388). Further: 0% is about no effect. The method, boiled down:
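p53RE-bla HCT-116 cells (4000/well) were plated 5 h at 37C, exposed to compounds for 16 h at 37C over an 11-point concentration series, then loaded with CCF4 for 2 h at room temperature; 460/530 nm emission ratio read.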

Experiment [13] can be described thus: qHTS for activators of dead-cell proteases activity screened against the NCATS CANVASS Library (AID 1347392).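 Further: luminescence from protease leaking out of membrane-damaged cells cleaving impermeant substrate; 0% is about no effect; rising signal means more cytotoxicity.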 Summed up:
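Cytotoxicity in HepG2 cells was assessed by released protease cleaving AAF-aminoluciferin, with luminescence as signal. Exposure lasted 5 h at 37C across an 11-point series.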

The nature of experiment [14]: qHTS for inhibitors of ER calcium dysfunction: SERCaMP assay screened against the NCATS CANVASS Library (AID 1347393).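 Further: series mostly up to about 77 µM; on the % scale 0 is the no-effect control and ±100 the full control effect; lower secreted reporter signal means inhibitor of ER calcium depletion; nearly all actives have a fitted effect of over 40% in size.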 The method, boiled down: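 qHTS in SH-SY5Y reporter cells: 16 h compound pretreatment, 4 h thapsigargin, then secreted Gaussia luciferase measured by luminescence.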
Experiment [15] in a line: DH5-alpha competent E. coli microbial cell viability qHTS against the NCATS CANVASS Library (AID 1347377). Particulars: outcome: dose series up to 46.1 µM unless noted. The method, boiled down:
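Bacteria were dispensed at 0.2 OD, then compounds were pin-transferred. Plates were incubated overnight at 37C, after which BacTiter-Glo was added and luminescence measured 20 min later.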

Molecules are shown by their SMILES. Records with an inconclusive call do not appear. A number with no mark means an inactive call. Activity calls are given as the source filed them. The call rests on the fitted dose curve; in most records, active means well fitted curve in the direction sought with a large enough effect; inconclusive means small, poorly fitted or top-dose-only effect, or another doubt; inactive means no such curve, though single readings can be large; an effect the other way counts as inactive or inconclusive.

The record followed here is PubChem BioAssay (NCATS).

Chain of Cytochrome P450 3A4 (Homo sapiens) (P08684 whole entry, looked up): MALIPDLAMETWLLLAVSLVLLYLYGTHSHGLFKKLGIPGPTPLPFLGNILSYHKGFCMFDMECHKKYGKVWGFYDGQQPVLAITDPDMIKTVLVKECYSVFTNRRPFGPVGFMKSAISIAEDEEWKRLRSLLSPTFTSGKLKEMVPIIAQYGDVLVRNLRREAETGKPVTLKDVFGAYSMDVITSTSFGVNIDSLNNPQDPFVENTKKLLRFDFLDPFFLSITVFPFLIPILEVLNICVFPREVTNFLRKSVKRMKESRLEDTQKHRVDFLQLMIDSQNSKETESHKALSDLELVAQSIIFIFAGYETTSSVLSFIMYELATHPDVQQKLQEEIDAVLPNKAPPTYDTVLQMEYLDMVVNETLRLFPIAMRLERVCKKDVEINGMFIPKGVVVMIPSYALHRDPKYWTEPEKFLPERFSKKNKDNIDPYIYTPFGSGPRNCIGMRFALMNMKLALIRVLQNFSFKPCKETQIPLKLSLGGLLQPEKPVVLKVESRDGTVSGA

`CCCCOC(=O)c1ccc(NC(=O)c2ccc3c(c2)CCN3S(=O)(=O)c2ccccc2)cc1`: in [1], the Potency entry was “inactive”.

With `COc1ccc(S(=O)(=O)c2cc(NS(=O)(=O)c3ccc(Cl)cc3)c(C)c(C)c2O)cc1`, the Potency entry in experiment [1] is “inactive”.

For the compound `Cc1ccc(S(=O)(=O)Nc2cc(SCC(=O)O)c(O)c3ccccc23)cc1[N+](=O)[O-]`, in experiment [2], the Potency result was “inactive”. Further, the Potency in experiment [1] was 6.98 µM (active); in experiment [3] it was 31.6 µM (active). Further, in experiment [4], the activity change, negative = inhibition is -280% [at 100 µM].

With `O=C(Nc1cccc(C(=O)OCc2cc(=O)n3nc(C4CC4)sc3n2)c1)c1ccc(F)cc1`, the Potency result in experiment [2] is “inactive”. In addition, the Potency in experiment [1] is 31.6 µM (active); in experiment [3], 89.1 µM (active).

`O=C(OC1Cc2c(O)cc(O)cc2OC1c1cc(O)c(O)c(O)c1-c1c(C2Oc3cc(O)cc(O)c3CC2OC(=O)c2cc(O)c(O)c(O)c2)cc(O)c(O)c1O)c1cc(O)c(O)c(O)c1` (stereo unspecified): the Potency entry in experiment [5], in experiment [2] and in [4] was “inactive” in each case. Moreover, in experiment [3], the Potency was 20 µM (active).

Regarding `CC(=O)Nc1ccc(S(=O)(=O)O)c2cc(S(=O)(=O)O)c(N=Nc3ccc(N=Nc4ccc(S(=O)(=O)O)cc4)c4ccc(S(=O)(=O)O)cc34)c(O)c12`, the Potency in experiment [3] is 22.4 µM (active); in [4] it was 3.98 µM (active).

For the compound `Cc1cccc(C)c1-n1c(SCC(=O)Nc2ccc(C(=O)O)cc2)nnc1-c1cccc([S+](=O)([O-])N2CCCC2)c1`, the Potency entry in experiment [2] is “inactive”. Moreover, the results for the Potency in [3] and in experiment [4] were 70.8 µM (active) and 89.1 µM (active), respectively.

Consider `C=C1c2c(Cl)ccc(O)c2C(O)=C2C(=O)[C@]3(O)C(O)=C(C(N)=O)C(=O)[C@@H](N(C)C)[C@@H]3[C@@H](O)C12` (stereo partly specified), for which the Potency result in experiment [2] is “inactive”. Also, the Potency was 70.8 µM (active) in experiment [3] and 20 µM (active) in [4].

On to `C[C@@H]1O[C@H](c2c(O)cc(O)c3c(=O)cc(-c4ccc(O)cc4)oc23)[C@H](O)[C@H](O)[C@H]1O`, for which the Potency result in experiment [6], in experiment [7], in [8], in experiment [9], in experiment [10] and in experiment [11] was “inactive” in each case.

On to `C=C1C[C@@]23C=CC(=O)[C@@](C)(CCC(=O)Nc4c(OC5O[C@H](CO)[C@@H](O)[C@H](O)[C@H]5O)ccc(C(=O)O)c4O)C2C[C@@H]1CC3` (stereo partly specified), for which the Potency result in experiment [6], in [7], in experiment [12], in experiment [9], in [13] and in [14] was “inactive” throughout. The Potency entry in experiment [11] is “inactive”.

Take `CC(=O)NC[C@@H]1O[C@H](CC/C=C(C)/C(C)=C/C=O)[C@H](C)C[C@H]1O`: the Potency result in experiment [8] and in [13] was “inactive” in each case. Besides, the compound was called inactive in [15].

As to `O=C(Nc1ccc(C(=O)OCc2cc(=O)n3c4c(sc3n2)CCCC4)cc1)c1ccc(F)cc1`, the Potency result in [2] and in experiment [3] was “inactive” each time.

For `CC[C@@H]1C[C@@]2(CC)OC(=O)[C@@]3(CC)OC(=O)[C@@H]1[C@@H]23`, the Potency entry in experiment [7], in experiment [8], in [9], in [10], in experiment [14] and in [11] was “inactive” in each case. For the same compound, the compound was classed as inactive in experiment [15].
